In PubChem BioAssay AID2391 (Southern Research Specialized Biocontainment Screening …, 2010):
About 410 (0.13%) of roughly 310,000 compounds were called active. Roughly 2% stayed inconclusive and do not appear here. How the calls were made is not given here. Not all results are given here. Entries with a potency or affinity are not part of this list.

Assay: RSV antiviral activity via CPE protection, HEp-2 cells, primary 10 µM value included (AID 2391)
Settings: RSV-induced CPE inhibition, at 10 µM, active compounds read high

CPE inhibition, inactive:
CCOc1ccc(Br)cc1S(=O)(=O)Nc1ccc(C(=O)OCC(=O)Nc2ccc(C#N)cc2)cc1 2.94%
O=C(NC1CCN(S(=O)(=O)c2cccc(Cl)c2)CC1)C1CCCCC1 1.22%
CCOc1ccc(S(=O)(=O)NCCC(=O)Nc2nnc(C)s2)cc1 1.74%
CCCOc1ccc(N2C(=O)CC(N(Cc3ccccc3)N=O)C2=O)cc1 (configuration not stated) -0.02%
CCCOc1ccc(N2C(=O)CC(N(CCc3ccc(OC)cc3)C(=O)c3ccccc3)C2=O)cc1 (configuration not stated) 3.8%
N#C/C(=C\c1ccccc1O)C(=O)Nc1ccccn1 9.95%
Cc1cc([N+](=O)[O-])cc(C)c1OCC(=O)N/N=C/c1ccc(OC(=O)c2ccccc2)cc1 10.1%
COc1cc(/C=N/NC(=O)COc2c(C)cc([N+](=O)[O-])cc2C)ccc1OC(=O)c1ccccc1Br 5.39%
COc1cc(-n2c(=O)c3ccccc3n(Cc3cc(=O)n4ccccc4n3)c2=O)cc(OC)c1OC 2%
Cc1sc2c(c1C)c(=O)n(-c1ccc(Cl)cc1)c(=O)n2Cc1cc(=O)n2ccccc2n1 8.46%
Cc1ccc(-n2c(=O)c3c4c(sc3n(Cc3cc(=O)n5ccccc5n3)c2=O)CCC4)cc1C 9.89%
O=c1c2sccc2nc(SCc2cc(=O)n3ccccc3n2)n1Cc1ccccn1 0.36%
CCOc1ccc(-n2c(=O)c3sccc3n(Cc3ccc(C)cc3)c2=O)cc1 2.63%
Cc1ccc(-n2c(=O)c3c(C)c(C)sc3n(Cc3cc(=O)n4ccccc4n3)c2=O)cc1C 11.6%
Cc1sc2ncnc(N3CCC(C(=O)Nc4ccc(Br)cc4Br)CC3)c2c1C 10.1%
CCOC(=O)c1cc(-c2ccccc2)n(Cc2cc(CC)no2)n1 2.08%
Cc1ccc(-n2nc3c(c2NC(=O)c2ccco2)CS(=O)(=O)C3)cc1 1.04%
Cc1ccc(S(=O)(=O)Nc2ccncc2)c(C)c1N(C)S(=O)(=O)c1ccc(Cl)cc1 3.66%
CCOC(=O)c1c(C)nc2c(c1-c1cc(OC)ccc1OC)C(=O)c1ccccc1-2 0.88%
CN(C)[C@@H]1CCC[C@@H]1OC(=O)C(c1ccccc1)c1ccccc1 1.33%
COc1ccc(C(=O)NCc2nnc(SCC(=O)Nc3cc(C)on3)o2)cc1OC 0.22%
Cc1ccccc1-c1cc2nc(C)c(C)c(=O)n2[nH]1 2.53%
Cc1cccnc1NC1CCCCC1 0.99%
COc1ccc(NC(=O)COc2ccccc2C(=O)NCC(c2ccccc2)N(C)C)cc1Cl (configuration not stated) 0.1%
CN(C)c1ccc(NC(=O)/C=C/c2ccccc2Cl)cc1 4.05%
O=C(/C=C/c1c(Cl)cccc1Cl)Nc1ccncc1 15.2%
CCCCNCc1cc(Br)c(OCC(=O)N2CCOCC2)c(OC)c1 0.24%
O=C(O)Cc1ccc(NC(=O)c2ccc3c(c2)C(=O)N(Cc2ccco2)C3=O)cc1 1.76%
O=C(Nc1ccc2c(c1)CCC2)C1CCCN(c2ncccn2)C1 (configuration not stated) -1.9%
Cc1cccc(-c2nc(CSCC(=O)N3CCN(Cc4ccc5c(c4)OCO5)CC3)c(C)o2)c1 4.52%
CCOc1ccc(NC(=NCc2ccc3c(c2)OCO3)SC2CC(=O)N(c3ccc(OCC)cc3)C2=O)cc1 (configuration not stated) 2.56%
O=C1CC(SC(=NCc2ccc3c(c2)OCO3)Nc2ccccc2)C(=O)N1c1ccccc1 (configuration not stated) 3.83%
O=C(O)c1ccc(N2C(=O)CC(SC(=NCc3ccc4c(c3)OCO4)Nc3ccccc3)C2=O)cc1 (configuration not stated) 5.3%
CCOc1ccc(NC(=NCc2ccc3c(c2)OCO3)SC2CC(=O)N(c3ccccc3)C2=O)cc1 (configuration not stated) 1.98%
COc1ccc(CN2C(=O)c3cccnc3C2=O)cc1S(=O)(=O)N(C)c1cccc(C)c1 1.8%
O=C(Nc1ccc(Cn2cccn2)cc1)c1ccc(COc2cccc(Br)c2)cc1 -0.58%
Cc1ccc(C(=O)NCC2CCCN2S(=O)(=O)c2cccs2)cc1C (configuration not stated) 1.81%
CCC(C)NCC(=O)Nc1ccc(-c2nc3cc(NC(=O)CNC(C)CC)ccc3o2)cc1 (configuration not stated) 1.28%
CCCC(=O)Nc1cccc(-c2nc3cc(C)c(C)cc3o2)c1 1.54%
Cc1ccc(-c2nc3cc(NC(=O)C(C)C)ccc3o2)cc1 4.38%
CCC(C)c1ccc2oc(-c3ccc(NC(=O)c4ncn[nH]4)cc3)nc2c1 (configuration not stated) 9.89%
CCCC(=O)Nc1ccc(-c2nc3cc(C)ccc3o2)cc1 40.7%
Cc1ccc(-c2nc3cc(NC(=O)C(C)C)ccc3o2)cc1C 14.6%
Clc1ccc(CSc2ccc(-c3cccnc3)nn2)cc1 20.4%
Cc1c(C(=O)OCC(=O)Nc2c(C)n(C)n(-c3ccccc3)c2=O)oc2ccccc12 0.38%
Cc1cc(OCC(O)CN2CCCC2)cc(C)c1Cl (configuration not stated) -0.91%
CC(C)n1c(SCC(=O)N2CCCC2)nc2c1c(=O)n(C)c(=O)n2C -0.46%
CCCN(Cc1nnc(-c2ccccc2Cl)o1)C(=O)c1oc2ccccc2c1C 44%
O=C(c1ccccc1)c1cc([N+](=O)[O-])ccc1N1CCCC1 3.67%
S=c1nccc(-c2cccs2)[nH]1 5.75%
O=C1c2ccccc2NC2(CCCC2)N1N=C1CCCC1 2.08%
O=C1CC(NCc2ccccc2F)C(=O)N1c1ccccc1 (configuration not stated) 0.44%
Cc1ccc(NC(=O)CCS(=O)(=O)c2cccc3nonc23)c(Cl)c1 0.71%
COC(=O)c1ccc(Cn2nnc3ccccc3c2=O)o1 4.91%
COC(=O)c1ccc(CSc2nc3ccccc3c(=O)n2CC(C)C)o1 4.85%
Cc1c(C)c2ccc(OCC(=O)Nc3nccs3)cc2oc1=O 20.3%
COc1ccc(OC)c(N(C(=O)c2ccco2)C(C(=O)NC2CCCC2)c2ccc(N3CCOCC3)cc2)c1 (configuration not stated) 1.32%
CCOc1ccc(/C=C2\SC(=S)N(NS(=O)(=O)c3ccccc3)C2=O)cc1OC 2.94%
COc1cc(/C=C2\SC(=S)N(NS(=O)(=O)c3ccccc3)C2=O)ccc1O 4.97%
CN1CCN(C(=O)c2cc(Cl)cc(Cl)c2NC(=O)c2ccco2)CC1 0.57%
Cc1cc(NC(=O)c2cc3ccccc3o2)ccc1NC(=O)c1ccccc1 5.86%
O=C(Nc1ccc(NC(=O)c2cc3ccccc3o2)cc1)c1ccc2c(c1)OCCO2 6.03%
Cc1ccc(N(CC(=O)NCCc2ccc(F)cc2)S(=O)(=O)c2ccc(Cl)c([N+](=O)[O-])c2)c(C)c1 3.85%
Cc1cc(C)c2nc(N3CCC(C(=O)NCCCN4CCCCC4)CC3)sc2c1 21.9%
Cc1cccc(S(=O)(=O)Nc2ccc(-c3cn4ccccc4n3)cc2)c1 21%
COC(=O)Cn1c(=NC(=O)c2cccc(OC)c2)sc2cc(OC)ccc21 1.97%
NNC(=O)c1cc(-c2ccccc2)sc1N 1.27%
Nc1c(C(=O)N/N=C/c2ccc(Cl)cc2)cnn1-c1ccccc1 0.12%
CC(C)CCN1CCN(Cc2cccn2-c2nccs2)CC1CCO (configuration not stated) 1.17%
OCCC1CN(Cc2cccn2-c2nccs2)CCN1Cc1ccccc1 (configuration not stated) -1.03%
COc1ccc(Cn2nnnc2C(c2cccs2)N2CCOCC2)cc1 (configuration not stated) 0.05%
CC(=O)Nc1ccc(NC(=O)c2c(C)nn(Cc3ccccc3)c2Cl)cc1 5.46%
Cc1nn(-c2ccccc2Cl)c(Cl)c1/C=N/Nc1cccc(C(=O)O)c1 3.47%
Cc1nn(-c2ccccc2Cl)c(Cl)c1/C=N/Nc1nc2ccccc2s1 4.62%
CCC(C(=O)Nc1c2c(nn1C(C)(C)C)CS(=O)(=O)C2)c1ccccc1 (configuration not stated) 1.09%
Cn1ccnc1SCc1ccc(Cl)cc1Cl 1.17%
CN(C)/C=C/c1onc(-c2c(Cl)cccc2Cl)c1C#N 1.69%
N#Cc1c(-c2ccccc2Cl)noc1/C=C/Nc1ccc(C(=O)O)cc1 2.42%
O=C(c1ccccc1Sc1c(Cl)cccc1[N+](=O)[O-])N1CCOCC1 4.6%
COc1ccc(/C(C)=N/NC(=O)C2C3CCCCC32)c(OC)c1 (configuration not stated) -0.16%
CCc1ccc(OCC(=O)Nc2ccc3c(c2)OCCO3)cc1 0.88%
Cc1ccc2c(c1)cc(CN(Cc1ccco1)C(=O)N1CCOCC1)c1nnnn12 -0.68%
Cc1ccc2c(c1)cc(CN(Cc1cccs1)C(=O)c1ccco1)c1nnnn12 4.88%
O=C(c1ccc(Cl)c(S(=O)(=O)N2CCCC2)c1)N1CCOCC1 4.9%
O=c1[nH]c(CNCc2cccnc2)nc2ccccc12 1.68%
CCC1C(=O)n2nc(-c3ccccc3)cc2N=C1C (configuration not stated) 0.9%
Cc1cc(NC(=O)COC(=O)c2cc(S(=O)(=O)N(C)c3ccccc3)ccc2Cl)no1 0.4%
Cc1cc(NC(=O)COC(=O)c2oc3c(Cl)cccc3c2C)no1 2.63%
Cc1cccc(NS(=O)(=O)c2cc(C(=O)OCC(=O)Nc3cc(C)on3)ccc2C)c1 -0.1%
Cc1cc(NC(=O)COC(=O)c2ccc(NS(=O)(=O)c3ccc(C)c(C)c3)cc2)no1 0.64%
Cc1cc(NC(=O)COc2ccc(N(C)S(=O)(=O)c3ccccc3)cc2)no1 0.18%
Cc1cc(NC(=O)c2c(Cl)cccc2Cl)no1 -0.16%
